Test results published in PubChem BioAssay AID1159580 (chemical genetic matrix, 2015).
“And” between values parts separate entries of the source, which are not always exact repeats. Identical values can stand only once. The whole screen tested about 5,500 compounds, of which about 2,000 (36%) were called active. Inconclusive results (about 18%) are left out. This is one part of the list. A number with no mark means an inactive call. Rule as the data show it: active = normalized growth mostly below about 0.91 (no sharp cut-off); inconclusive = no clear call, values can overlap the other calls; inactive = mostly above about 0.92.

Assay: chemical genetic growth profiling, strain panel (AID 1159580);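 also: tested at 20 µM; growth read once vehicle control cultures reached saturation at 30 °C; 1 = growth at the plate median or of vehicle wells; lower values mean less growth of the strain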
Conditions: S. cerevisiae deletion strains, growth OD

SMILES: CC(CN(C)C)CN1c2ccccc2Sc2ccccc21 (configuration not stated)
- normalized growth (locus YAL013W, strain DEP1, hits give low values): 0.993
- normalized growth (locus YAL021C, strain ccr4, hits give low values): 0.99
- normalized growth (locus YAL026C, strain drs2, hits give low values): 0.951
- normalized growth (locus YAL030W, strain snc1, hits give low values): 1.02
- normalized growth (locus YBL061C, strain skt5, hits give low values): 1.02
- normalized growth (locus YBR009C, strain hhf1, hits give low values): 1.02
- normalized growth (locus YBR021W, strain FUR4, hits give low values): 0.818 (active)
- normalized growth (locus YBR023C, strain chs3, hits give low values): 1.02
- normalized growth (locus YBR171W, strain sec66, hits give low values): 1.04
- normalized growth (locus YBR229C, strain ROT2, hits give low values): 0.992
- normalized growth (locus YBR231C, strain swc5, hits give low values): 1.03
- normalized growth (locus YBR279W, strain paf1, hits give low values): 1.02
- normalized growth (locus YCL011C, strain gbp2, hits give low values): 1.02
- normalized growth (locus YCL016C, strain dcc1, hits give low values): 1.01
- normalized growth (locus YCL029C, strain bik1, hits give low values): 0.989
- normalized growth (locus YCL061C, strain MRC1, hits give low values): 1.02
- normalized growth (locus YCL069W, strain vba3, hits give low values): 1.02
- normalized growth (locus YCR088W, strain abp1, hits give low values): 1.02
- normalized growth (locus YDL005C, strain med2, hits give low values): 1.02
- normalized growth (locus YDL035C, strain GPR1, hits give low values): 0.985
- normalized growth (locus YDL040C, strain nat1, hits give low values): 1.01
- normalized growth (locus YDL074C, strain BRE1, hits give low values): 0.933
- normalized growth (locus YDL101C, strain DUN1, hits give low values): 0.985
- normalized growth (locus YDL134C, strain PPH21, hits give low values): 0.979
- normalized growth (locus YDL185W, strain tfp1, hits give low values): 0.974
- normalized growth (locus YDL192W, strain arf1, hits give low values): 0.998
- normalized growth (locus YDR001C, strain nth1, hits give low values): 1.01
- normalized growth (locus YDR069C, strain doa4, hits give low values): 1.01
- normalized growth (locus YDR101C, strain arx1, hits give low values): 0.988
- normalized growth (locus YDR137W, strain rgp1, hits give low values): 1.22 [resistant] (active)
- normalized growth (locus YDR150W, strain NUM1, hits give low values): 1.01
- normalized growth (locus YDR159W, strain sac3, hits give low values): 1.03
- normalized growth (locus YDR162C, strain NBP2, hits give low values): 0.991
- normalized growth (locus YDR195W, strain ref2): 1.13
- normalized growth (locus YDR297W, strain sur2, hits give low values): 1.01
- normalized growth (locus YDR318W, strain mcm21, hits give low values): 0.974
- normalized growth (locus YDR334W, strain swr1, hits give low values): 1.02
- normalized growth (locus YDR335W, strain msn5, hits give low values): 1.02
- normalized growth (locus YDR388W, hits give low values): 0.966
- normalized growth (locus YDR392W, strain spt3, hits give low values): 1.07
- normalized growth (locus YDR502C, strain sam2, hits give low values): 0.99
- normalized growth (locus YEL003W, strain gim4, hits give low values): 0.988
- normalized growth (locus YEL037C, strain rad23, hits give low values): 1.01
- normalized growth (locus YEL061C, strain CIN8 (second series), hits give low values): 1.02
- normalized growth (locus YEL061C, strain CIN8, hits give low values): 0.994
- normalized growth (locus YER015W, strain faa2, hits give low values): 1.03
- normalized growth (locus YER016W, strain bim1, hits give low values): 1.02
- normalized growth (locus YER110C, hits give low values): 0.999
- normalized growth (locus YER111C, strain swi4, hits give low values): 1.03
- normalized growth (locus YER155C, strain BEM2 (second series), hits give low values): 1.04
- normalized growth (locus YER155C, strain BEM2, hits give low values): 0.99
- normalized growth (locus YER167W, strain BCK2, hits give low values): 0.997
- normalized growth (locus YFR010W, strain ubp6, hits give low values): 0.985
- normalized growth (locus YGL078C, strain dbp3, hits give low values): 0.986
- normalized growth (locus YGL086W, strain mad1, hits give low values): 0.991
- normalized growth (locus YGL167C, strain pmr1, hits give low values): 1.03
- normalized growth (locus YGL173C, strain kem1, hits give low values): 1.03
- normalized growth (locus YGL227W, strain vid30, hits give low values): 1.02
- normalized growth (locus YGL240W, strain doc1, hits give low values): 1.03
- normalized growth (locus YGL248W, strain PDE1, hits give low values): 0.995
- normalized growth (locus YGL253W, strain hxk2, hits give low values): 1.02
- normalized growth (locus YGR078C, strain PAC10, hits give low values): 0.958
- normalized growth (locus YGR135W, strain pre9, hits give low values): 0.944
- normalized growth (locus YGR229C, strain SMI1, hits give low values): 0.911
- normalized growth (locus YGR252W, strain gcn5, hits give low values): 0.917
- normalized growth (locus YHR013C, strain ard1, hits give low values): 1.04
- normalized growth (locus YHR027C, strain rpn1, hits give low values): 1.05
- normalized growth (locus YHR030C, strain SLT2, hits give low values): 0.983 and 1
- normalized growth (locus YHR079C, strain IRE1 (second series), hits give low values): 0.985
- normalized growth (locus YHR079C, strain IRE1, hits give low values): 0.993
- normalized growth (locus YHR094C, strain hxt1, hits give low values): 0.993
- normalized growth (locus YHR129C, strain ARP1, hits give low values): 0.989
- normalized growth (locus YHR142W, strain chs7, hits give low values): 1.01
- normalized growth (locus YHR200W, strain rpn10, hits give low values): 0.988
- normalized growth (locus YIL066C, strain RNR3, hits give low values): 0.972
- normalized growth (locus YIL073C, strain SPO22, hits give low values): 0.991
- normalized growth (locus YIL125W, strain kgd1, hits give low values): 0.996
- normalized growth (locus YIR030C, strain dcg1, hits give low values): 0.989
- normalized growth (locus YJL092W, strain hpr5, hits give low values): 1.01
- normalized growth (locus YJL095W, strain BCK1 (second series), hits give low values): 1.01
- normalized growth (locus YJL095W, strain BCK1, hits give low values): 0.861 and 1
- normalized growth (locus YJL115W, strain asf1, hits give low values): 1.01
- normalized growth (locus YJL129C, strain trk1, hits give low values): 1.11
- normalized growth (locus YJL134W, strain LCB3, hits give low values): 0.992
- normalized growth (locus YJL154C, strain vps35, hits give low values): 1.02
- normalized growth (locus YJL164C, strain tpk1, hits give low values): 1.02
- normalized growth (locus YJL166W, strain qcr8, hits give low values): 1.02
- normalized growth (locus YJL168C, strain set2, hits give low values): 0.993
- normalized growth (locus YJL187C, strain SWE1 (second series), hits give low values): 0.957
- normalized growth (locus YJL187C, strain SWE1, hits give low values): 1.01
- normalized growth (locus YJR043C, strain POL32, hits give low values): 1.02
- normalized growth (locus YJR066W, strain TOR1, hits give low values): 0.937
